# High-throughput results from PubChem BioAssay.
# Mtb hypoxia rep: PubChem AID 1159583 | actives 0.1% (n = 300,000) | fluorescence inhibition, % (concentration not given with the values) | M. tuberculosis hypoxia-regulated fluorescent reporter, fluorescence; in the data active = fluorescence inhibition mostly above about 23%, no sharp cut-off; inactive = mostly below about 17%
# ugtP null kill: growth inhibition of ugtP-null S. aureus, primary screen, RN4220 ugtP deletion, OD600 | actives 0.54% (n = 330,000) | growth inhibition, % (test concentration not listed) | 16 h; in the data active = growth inhibition above about 68%
# Mtb betalactam: beta-lactam sensitization of Mtb H37Rv, H37Rv | M. tuberculosis H37Rv growth with meropenem, percent inhibition | inhibition, % at 25 µM | actives 0.27% (n = 330,000) | AID 434955, 2010; call rule not given here;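 also: growth measured after seven days incubation then overnight dye step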
# PriA SSB inh: inhibitors of Klebsiella pneumoniae PriA binding to SSB C-terminal tail, primary screen, biochemical, AlphaScreen; PriA–SSB C-terminal tail interaction (Klebsiella pneumoniae); AlphaScreen SSBct-PriA binding, biotinylated peptide; inhibition, % at 33 µM; actives 0.6% (n = 430,000); AID 1272365, 2023; in the data active = inhibition mostly above about 37%, no sharp cut-off; inactive = mostly below about 20%
# Sa RN4220 lethal: growth inhibition of S. aureus RN4220, primary screen, OD600; 16 h; inhibition, % (concentration not given with the values); actives 0.33% (n = 330,000); AID 1259311, 2017; in the data active = inhibition above about 85%
# Numbers stand for hits; n = inactive; x = not tested or not shown. Rows were chosen to be rich in hits. Some 1% of all compounds tested hit in one or more screens of this group.
SMILES,Mtb hypoxia rep,ugtP null kill,Mtb betalactam,PriA SSB inh,Sa RN4220 lethal
NS(=O)(=O)c1ccc(-c2ccc(/C=C3\C(=O)Nc4ccccc43)o2)cc1,x,x,n,x,x
C/C(=C1/SC(N2CCCC2)=NC1=O)c1ccc(Br)cc1,75.7,n,n,n,n
O=C(CCS(=O)(=O)c1ccc(F)cc1)Nc1nc(-c2ccccn2)cs1,n,n,n,43,n
Cc1ccc(C(=O)COc2ccccc2-c2ccccc2)cc1,n,85.5,n,n,n
Cc1cc(C(=O)NN=Cc2c(CO)cnc(C)c2O)c2ccccc2n1,n,n,x,39.6,n
CS(=O)(=O)NCc1ccc(C(O)c2ccccc2)s1 (stereo not given),x,x,x,n,x
COC(=O)c1cc2c(-c3ccccc3)c(C)c3ccccn3c-2c1C(=O)OC,n,n,n,66.2,n
Cc1cc(NC(=O)Cn2nc3ccc(C(=O)NCc4ccccc4)cn3c2=O)ccc1Br,x,x,x,n,x
CCCCCC(=O)NNC(=O)c1c(O)c2ccccc2n(CC)c1=O,n,n,n,n,n
O=C1/C(=C/c2cccs2)CCC/C1=C\c1cccs1,x,x,n,n,x
O=C(Nc1nc(-c2ccccc2)cs1)NC1CCCCC1,n,n,n,n,n
CC(Oc1ccc(F)cc1)C(=O)Nc1nc(-c2ccccn2)cs1 (stereo not given),n,n,n,57,n
COc1ccc(Nc2ccnc(Nc3ccc(OC)cc3)n2)cc1,n,n,n,45,n
O=C(NCc1ccco1)c1ccccc1NS(=O)(=O)c1ccc(Cl)s1,x,n,n,n,n
Cc1cc(C)n(C(C)CC(=O)N2CCN(S(=O)(=O)c3ccc(C)c(C)c3)CC2)n1 (stereo not given),x,x,x,n,x
COc1cccc(S(=O)(=O)Nc2ccc(Cl)c(C(F)(F)F)c2)c1,x,x,x,n,x
O=C(Cc1ccsc1)NC1CCC(Oc2cnccn2)CC1 (stereo not given),x,x,x,n,x
O=C(O)CCN1C(=O)/C(=C\c2ccc(-c3nc4ccccc4s3)o2)SC1=S,x,101,n,n,109
C/C=N/NC(=O)c1cc(Br)ccc1O,x,x,n,x,x
C[C@H](NC(=O)c1ccco1)C(=O)Nc1nnc(SCc2ccccc2)s1,n,n,n,n,n
CCCC1Oc2ccccc2C(=O)N(CC(=O)c2ccc(F)cc2)C1=O (stereo not given),x,x,x,54,x
Cc1cc(NC(=O)C(=O)NCCc2ccc(Cl)cc2)no1,x,x,x,n,x
CC(C)(C)CC(=O)NC(=S)Nc1ccccc1C(F)(F)F,n,93.4,n,n,n
COc1coc(C(=O)Nc2nc(-c3ccccn3)cs2)cc1=O,x,x,x,87,x
N#Cc1nc(COc2ccc(Cl)cc2Cl)oc1N1CCOCC1,n,n,n,56.0,n
SMILES,Mtb hypoxia rep,ugtP null kill,Mtb betalactam,PriA SSB inh,Sa RN4220 lethal
CC(=O)c1ccc(NC(=O)Cn2nc3c(cc2=O)CCCC3)cc1,x,x,x,n,x
O=C(CNC(=O)c1ccco1)Nc1nc(-c2ccccn2)cs1,x,x,x,96,x
COC(C)(CNS(=O)(=O)CC12CCC(CC1=O)C2(C)C)c1cccc(Cl)c1 (stereo not given),x,x,x,n,x
C=CC[n+]1c(C)csc1Nc1cccc(Br)c1,n,n,n,61,n
O=C(C=Cc1ccco1)NC(=S)Nc1cc(C(F)(F)F)ccc1N1CCOCC1,n,96,x,x,n
O=Cc1c(N2CCSCC2)nc2ccccn2c1=O,40.2,n,n,n,n
CCOc1ccccc1NC(=O)c1ccc2c(c1)C(=O)N(CC)C2=O,n,n,n,100,n
COc1ccc(CN(C)C(=O)c2cccc(S(=O)(=O)N3CCCc4ccccc43)c2)c(OC)c1OC,28,n,x,n,n
Cc1ccnc(Nc2nc(-c3ccc(O)cc3)cs2)c1,n,n,n,n,n
Cc1cc(=O)n2c(n1)SCC2CC(=O)NC(C)C (stereo not given),x,x,x,n,x
C=C1c2c(Cl)ccc(O)c2C(O)=C2C(=O)[C@]3(O)C(O)=C(C(N)=O)C(=O)C(N(C)C)C3C(O)C12 (stereo not given in full),x,100,x,x,100
CN(C)CCOc1ccc(-c2c(-c3ccccc3)sc3ccccc23)cc1,51,100,n,n,100
CCCCCC[N+](C)(C)CC/C=C1/c2ccccc2Sc2ccc(Cl)cc21,x,99,n,n,100
COc1ccc(-c2noc(-c3ccc4c(c3)OCO4)n2)cc1,n,n,n,n,n
O=C1C=C(c2cccs2)C[C@H](c2ccccc2)[C@H]1n1nnc([N+](=O)[O-])n1,n,98,n,n,n
COc1cc(/C=C/c2nc3ccccc3c(=O)n2-c2ccccc2O)ccc1O,x,99,n,n,93
O=C(Nc1nc(-c2ccccn2)cs1)C1CC(=O)N(c2ccc3c(c2)OCCO3)C1 (stereo not given),n,n,n,78,n
N#Cc1nc(COc2ccc(F)cc2)oc1N1CCCCCC1,x,x,x,110.9,x
O=C(Cn1nc2ccccc2n1)N/N=C/c1cc([N+](=O)[O-])ccc1O,x,x,n,x,x
Cc1nc(-c2ccco2)sc1CNC(=O)C1CCN(S(C)(=O)=O)CC1,x,x,x,n,x
